# Measured values from publication PMC7862700, “An all-to-all approach to the identification of sequence-specific readers for epigenetic DNA modifications on cytosine”.
# Columns and labels:
# Assay in all cases: DAPPL (digital affinity profiling via proximity ligation, sequencing); 10 mM Tris-HCl pH 7.5, 50 mM NaCl, 1 mM DTT, 4% glycerol, room temperature, 30 min; GST-TFs on glutathione beads, 16-mer random dsDNA library, 0.1% formaldehyde crosslink after washing; high values mean tight binding
# [1] = biological target: T1, FLI1 (Homo sapiens, UniProt Q01543 1-452); details: protein: recombinant; tags: N-terminal GST; dsDNA, one strand shown
# T1 sequence: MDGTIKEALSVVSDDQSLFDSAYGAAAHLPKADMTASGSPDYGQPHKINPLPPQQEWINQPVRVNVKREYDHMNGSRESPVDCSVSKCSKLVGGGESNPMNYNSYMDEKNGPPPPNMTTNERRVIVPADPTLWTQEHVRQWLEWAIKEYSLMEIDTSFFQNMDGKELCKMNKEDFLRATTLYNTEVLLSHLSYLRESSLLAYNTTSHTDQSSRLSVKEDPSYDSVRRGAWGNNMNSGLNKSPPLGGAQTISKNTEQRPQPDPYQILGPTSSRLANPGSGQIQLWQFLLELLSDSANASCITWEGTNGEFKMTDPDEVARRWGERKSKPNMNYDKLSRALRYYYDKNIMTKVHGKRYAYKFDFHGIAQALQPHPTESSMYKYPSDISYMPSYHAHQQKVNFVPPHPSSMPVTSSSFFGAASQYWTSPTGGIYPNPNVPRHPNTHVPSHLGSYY
# Outline: (§1)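 Human transcription factors were made in yeast as GST fusions, captured on glutathione beads and barcoded with DNA. With a tag-only sample included, the pool was incubated with 200 nmole of a random double-stranded 16-mer DNA library in Tris/NaCl/DTT/glycerol buffer at room temperature for 30 min, then crosslinked with 0.1% formaldehyde after washing, ligated by proximity, amplified and sequenced. For binding signal, each hexamer's read frequency for a factor is divided by its frequency for the tag-only sample.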
# [2] = biological target: T2, ELK1 (Homo sapiens, UniProt P19419 1-428); details: protein: recombinant; tags: N-terminal GST; dsDNA, one strand shown
# T2 sequence: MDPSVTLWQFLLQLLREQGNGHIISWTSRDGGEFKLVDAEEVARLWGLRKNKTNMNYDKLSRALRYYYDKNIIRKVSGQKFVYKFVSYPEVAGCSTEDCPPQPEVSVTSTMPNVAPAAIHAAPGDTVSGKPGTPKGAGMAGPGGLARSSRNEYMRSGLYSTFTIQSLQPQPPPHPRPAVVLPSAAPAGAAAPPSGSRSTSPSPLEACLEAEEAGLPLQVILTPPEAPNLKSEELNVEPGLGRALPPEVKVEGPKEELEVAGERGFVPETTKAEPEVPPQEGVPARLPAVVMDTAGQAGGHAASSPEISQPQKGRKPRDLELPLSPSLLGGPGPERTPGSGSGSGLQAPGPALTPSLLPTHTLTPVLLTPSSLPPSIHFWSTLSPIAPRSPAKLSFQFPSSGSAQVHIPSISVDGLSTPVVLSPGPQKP
# Outline: as §1
# [3] = biological target: T3, GABPA (Homo sapiens, UniProt Q06546 1-454); details: protein: recombinant; tags: N-terminal GST; dsDNA, one strand shown
# T3 sequence: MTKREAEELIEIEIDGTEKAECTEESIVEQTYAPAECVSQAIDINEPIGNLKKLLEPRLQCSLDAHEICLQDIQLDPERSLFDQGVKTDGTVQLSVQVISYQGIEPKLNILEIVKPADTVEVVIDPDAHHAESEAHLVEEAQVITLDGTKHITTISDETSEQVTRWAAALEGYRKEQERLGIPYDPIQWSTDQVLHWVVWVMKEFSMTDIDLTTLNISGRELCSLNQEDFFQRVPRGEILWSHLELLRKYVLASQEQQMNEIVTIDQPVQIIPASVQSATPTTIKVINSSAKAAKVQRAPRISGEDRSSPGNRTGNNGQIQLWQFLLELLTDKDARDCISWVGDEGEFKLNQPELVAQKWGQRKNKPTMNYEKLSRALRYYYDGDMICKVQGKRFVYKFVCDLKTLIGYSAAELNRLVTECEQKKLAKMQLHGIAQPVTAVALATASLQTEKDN
# Outline: as §1
# [4] = biological target: T4, ERG (Homo sapiens, UniProt P11308 1-479); details: protein: recombinant; tags: N-terminal GST; dsDNA, one strand shown
# T4 sequence: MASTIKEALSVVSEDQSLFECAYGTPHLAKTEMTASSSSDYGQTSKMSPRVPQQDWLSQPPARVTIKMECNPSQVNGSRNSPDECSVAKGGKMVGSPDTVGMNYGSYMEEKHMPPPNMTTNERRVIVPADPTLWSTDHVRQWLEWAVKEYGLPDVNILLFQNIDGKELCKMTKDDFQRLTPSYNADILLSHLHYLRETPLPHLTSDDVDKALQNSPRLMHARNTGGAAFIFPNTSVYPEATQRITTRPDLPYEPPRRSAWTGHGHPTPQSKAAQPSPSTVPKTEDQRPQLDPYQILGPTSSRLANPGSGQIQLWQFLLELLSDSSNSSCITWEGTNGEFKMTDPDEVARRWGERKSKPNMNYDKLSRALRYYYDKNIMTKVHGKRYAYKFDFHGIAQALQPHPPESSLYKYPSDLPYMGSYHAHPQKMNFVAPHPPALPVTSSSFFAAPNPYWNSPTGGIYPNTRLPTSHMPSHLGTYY
# Outline: as §1
# [5] = biological target: ELF1 (Homo sapiens, UniProt P32519 1-619); details: protein: recombinant; tags: N-terminal GST; dsDNA, one strand shown
# Outline: as §1
# [6] = biological target: T5, EHF (Homo sapiens, UniProt Q9NZC4 1-300); details: protein: recombinant; tags: N-terminal GST; dsDNA, one strand shown
# T5 sequence: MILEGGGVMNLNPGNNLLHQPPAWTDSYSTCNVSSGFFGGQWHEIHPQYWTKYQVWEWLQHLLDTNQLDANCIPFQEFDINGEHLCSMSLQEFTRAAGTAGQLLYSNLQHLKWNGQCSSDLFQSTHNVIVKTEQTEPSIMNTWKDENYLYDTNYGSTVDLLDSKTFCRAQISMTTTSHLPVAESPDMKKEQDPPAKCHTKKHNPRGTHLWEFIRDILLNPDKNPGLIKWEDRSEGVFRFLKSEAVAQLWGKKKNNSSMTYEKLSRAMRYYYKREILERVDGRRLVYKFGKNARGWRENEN
# Outline: as §1
# [7] = biological target: SPI1 (Homo sapiens, UniProt P17947 1-270); details: protein: recombinant; tags: N-terminal GST; dsDNA, one strand shown
# Outline: as §1
# [8] = biological target: SPIB (Homo sapiens, UniProt Q01892 1-262); details: protein: recombinant; tags: N-terminal GST; dsDNA, one strand shown
# Outline: as §1
# [9] = biological target: T6, ELK3 (Homo sapiens, UniProt P41970 1-407); details: protein: recombinant; tags: N-terminal GST; dsDNA, one strand shown
# T6 sequence: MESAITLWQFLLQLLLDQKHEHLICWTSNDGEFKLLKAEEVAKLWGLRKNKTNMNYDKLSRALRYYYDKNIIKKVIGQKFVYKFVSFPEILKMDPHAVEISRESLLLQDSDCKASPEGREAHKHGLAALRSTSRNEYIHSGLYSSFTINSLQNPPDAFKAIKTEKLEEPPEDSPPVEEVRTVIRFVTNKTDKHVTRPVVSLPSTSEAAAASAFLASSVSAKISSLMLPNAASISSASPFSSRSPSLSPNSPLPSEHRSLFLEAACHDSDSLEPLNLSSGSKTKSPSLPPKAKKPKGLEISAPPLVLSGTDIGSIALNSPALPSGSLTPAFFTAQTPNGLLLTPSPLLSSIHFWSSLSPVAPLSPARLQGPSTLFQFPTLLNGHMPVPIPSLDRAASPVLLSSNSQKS
# Outline: as §1
# [10] = biological target: T7, FEV (Homo sapiens, UniProt Q99581 1-238); details: protein: recombinant; tags: N-terminal GST; dsDNA, one strand shown
# T7 sequence: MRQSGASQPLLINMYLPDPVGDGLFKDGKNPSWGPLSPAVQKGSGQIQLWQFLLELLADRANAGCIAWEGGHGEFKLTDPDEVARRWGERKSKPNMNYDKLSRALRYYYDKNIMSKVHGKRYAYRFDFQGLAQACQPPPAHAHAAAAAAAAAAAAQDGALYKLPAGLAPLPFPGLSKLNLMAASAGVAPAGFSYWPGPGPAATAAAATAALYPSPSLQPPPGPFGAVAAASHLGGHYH
# Outline: as §1
# [11] = biological target: ETV5 (Homo sapiens, UniProt P41161 1-510); details: protein: recombinant; tags: N-terminal GST; dsDNA, one strand shown
# Outline: as §1
# [12] = biological target: HSF1 (Homo sapiens, UniProt Q00613 1-529); details: protein: recombinant; tags: N-terminal GST; chain copies: 3; dsDNA, one strand shown
# Outline: as §1
# [13] = biological target: T8, SPIC (Homo sapiens, UniProt Q8N5J4 1-248); details: protein: recombinant; tags: N-terminal GST; dsDNA, one strand shown
# T8 sequence: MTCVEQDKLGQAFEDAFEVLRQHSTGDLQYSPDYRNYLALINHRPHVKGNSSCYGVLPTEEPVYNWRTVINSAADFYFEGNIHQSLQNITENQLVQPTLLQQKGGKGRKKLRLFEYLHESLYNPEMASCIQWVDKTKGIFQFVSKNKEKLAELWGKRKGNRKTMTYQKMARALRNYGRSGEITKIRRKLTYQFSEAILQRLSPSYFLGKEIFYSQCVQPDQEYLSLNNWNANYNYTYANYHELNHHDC
# Outline: as §1
# [14] = biological target: ELF4 (Homo sapiens, UniProt Q99607 1-663); details: protein: recombinant; tags: N-terminal GST; dsDNA, one strand shown
# Outline: as §1
# [15] = biological target: T9, ELK4 (Homo sapiens, UniProt P28324-2 1-405); details: protein: recombinant; tags: N-terminal GST; dsDNA, one strand shown
# T9 sequence: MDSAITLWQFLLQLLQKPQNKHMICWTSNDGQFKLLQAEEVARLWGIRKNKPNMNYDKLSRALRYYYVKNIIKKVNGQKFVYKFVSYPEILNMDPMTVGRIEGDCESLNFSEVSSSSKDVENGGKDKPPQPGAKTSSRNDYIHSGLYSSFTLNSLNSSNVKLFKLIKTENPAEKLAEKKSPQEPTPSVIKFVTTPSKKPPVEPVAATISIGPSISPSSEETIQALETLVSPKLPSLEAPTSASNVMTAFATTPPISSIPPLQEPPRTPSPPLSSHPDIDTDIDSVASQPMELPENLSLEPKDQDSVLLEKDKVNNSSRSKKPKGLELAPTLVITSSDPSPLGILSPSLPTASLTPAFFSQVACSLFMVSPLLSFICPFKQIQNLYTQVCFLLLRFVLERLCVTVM
# Outline: as §1
# [16] = biological target: T10, ETV2 (Homo sapiens, UniProt O00321 1-342); details: protein: recombinant; tags: N-terminal GST; dsDNA, one strand shown
# T10 sequence: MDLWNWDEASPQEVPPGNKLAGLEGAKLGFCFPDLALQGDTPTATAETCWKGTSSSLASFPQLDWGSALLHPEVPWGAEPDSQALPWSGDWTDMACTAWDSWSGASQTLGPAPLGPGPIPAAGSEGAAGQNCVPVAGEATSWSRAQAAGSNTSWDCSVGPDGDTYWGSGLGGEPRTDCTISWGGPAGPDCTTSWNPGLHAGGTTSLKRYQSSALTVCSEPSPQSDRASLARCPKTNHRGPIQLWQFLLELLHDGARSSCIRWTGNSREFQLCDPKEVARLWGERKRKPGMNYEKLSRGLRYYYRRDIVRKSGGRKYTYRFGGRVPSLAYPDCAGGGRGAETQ
# Outline: as §1
# [17] = biological target: T11, ELF3 (Homo sapiens, UniProt P78545 1-371); details: protein: recombinant; tags: N-terminal GST; dsDNA, one strand shown
# T11 sequence: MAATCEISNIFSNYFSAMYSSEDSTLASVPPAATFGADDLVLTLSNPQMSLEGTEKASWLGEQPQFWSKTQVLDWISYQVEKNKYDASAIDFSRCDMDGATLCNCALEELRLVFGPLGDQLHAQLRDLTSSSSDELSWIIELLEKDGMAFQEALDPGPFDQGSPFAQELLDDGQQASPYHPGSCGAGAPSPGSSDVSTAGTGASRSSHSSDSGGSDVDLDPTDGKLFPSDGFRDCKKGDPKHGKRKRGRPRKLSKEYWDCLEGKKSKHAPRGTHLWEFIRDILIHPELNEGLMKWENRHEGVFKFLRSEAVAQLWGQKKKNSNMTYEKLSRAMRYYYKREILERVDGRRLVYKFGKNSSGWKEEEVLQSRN
# Outline: as §1
# [18] = biological target: CRX (Homo sapiens, UniProt O43186 1-299); details: protein: recombinant; tags: N-terminal GST; dsDNA, one strand shown
# Outline: as §1
# [19] = biological target: ETV1 (Homo sapiens, UniProt P50549 1-477); details: protein: recombinant; tags: N-terminal GST; dsDNA, one strand shown
# Outline: as §1
# Sequence of ELF1 (P32519 whole entry): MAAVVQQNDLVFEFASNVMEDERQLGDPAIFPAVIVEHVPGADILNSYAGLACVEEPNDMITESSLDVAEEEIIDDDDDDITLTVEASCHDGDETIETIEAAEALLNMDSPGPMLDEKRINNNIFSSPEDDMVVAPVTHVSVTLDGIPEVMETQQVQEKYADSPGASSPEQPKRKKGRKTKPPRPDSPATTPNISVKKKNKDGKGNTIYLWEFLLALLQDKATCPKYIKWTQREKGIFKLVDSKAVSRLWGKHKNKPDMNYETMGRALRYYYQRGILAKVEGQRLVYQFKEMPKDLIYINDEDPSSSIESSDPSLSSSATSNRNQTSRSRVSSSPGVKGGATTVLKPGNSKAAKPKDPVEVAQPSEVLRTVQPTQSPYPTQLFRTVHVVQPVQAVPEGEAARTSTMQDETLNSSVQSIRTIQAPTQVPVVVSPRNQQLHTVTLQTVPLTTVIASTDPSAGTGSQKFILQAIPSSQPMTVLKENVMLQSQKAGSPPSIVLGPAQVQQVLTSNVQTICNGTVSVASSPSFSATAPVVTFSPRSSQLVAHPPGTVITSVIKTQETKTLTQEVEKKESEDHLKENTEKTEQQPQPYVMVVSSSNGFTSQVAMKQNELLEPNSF
# Sequence of ELF4 (Q99607 whole entry): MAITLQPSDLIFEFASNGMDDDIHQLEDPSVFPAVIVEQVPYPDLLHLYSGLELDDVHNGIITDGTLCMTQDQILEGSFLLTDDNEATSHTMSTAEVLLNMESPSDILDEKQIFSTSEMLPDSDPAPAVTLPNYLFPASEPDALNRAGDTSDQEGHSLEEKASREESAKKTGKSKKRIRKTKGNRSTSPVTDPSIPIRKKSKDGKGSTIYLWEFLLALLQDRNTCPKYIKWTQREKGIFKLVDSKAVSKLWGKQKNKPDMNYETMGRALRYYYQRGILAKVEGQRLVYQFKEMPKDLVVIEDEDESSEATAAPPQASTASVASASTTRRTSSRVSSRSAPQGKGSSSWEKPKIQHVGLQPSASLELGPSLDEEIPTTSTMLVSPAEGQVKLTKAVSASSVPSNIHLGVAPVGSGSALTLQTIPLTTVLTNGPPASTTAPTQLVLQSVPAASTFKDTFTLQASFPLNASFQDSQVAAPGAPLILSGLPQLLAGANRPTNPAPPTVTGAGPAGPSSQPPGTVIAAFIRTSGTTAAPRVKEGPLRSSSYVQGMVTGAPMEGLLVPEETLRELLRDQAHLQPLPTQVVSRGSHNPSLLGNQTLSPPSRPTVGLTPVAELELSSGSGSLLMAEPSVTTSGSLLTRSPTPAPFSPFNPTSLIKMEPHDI
# Sequence of ETV5 (P41161 whole entry): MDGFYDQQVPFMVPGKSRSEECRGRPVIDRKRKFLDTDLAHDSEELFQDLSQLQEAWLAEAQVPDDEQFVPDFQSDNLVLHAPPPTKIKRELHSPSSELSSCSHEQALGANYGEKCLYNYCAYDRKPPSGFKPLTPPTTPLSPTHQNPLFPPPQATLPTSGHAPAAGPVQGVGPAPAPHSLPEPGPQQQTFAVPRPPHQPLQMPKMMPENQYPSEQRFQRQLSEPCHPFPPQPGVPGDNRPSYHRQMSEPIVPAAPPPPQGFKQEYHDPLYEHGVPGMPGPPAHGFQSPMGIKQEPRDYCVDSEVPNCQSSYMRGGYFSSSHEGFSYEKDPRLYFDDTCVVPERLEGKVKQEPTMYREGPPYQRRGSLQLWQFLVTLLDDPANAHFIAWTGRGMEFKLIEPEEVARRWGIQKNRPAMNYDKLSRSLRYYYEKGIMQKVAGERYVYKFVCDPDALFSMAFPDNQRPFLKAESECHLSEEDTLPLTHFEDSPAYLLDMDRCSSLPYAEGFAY
# Sequence of CRX (O43186 whole entry): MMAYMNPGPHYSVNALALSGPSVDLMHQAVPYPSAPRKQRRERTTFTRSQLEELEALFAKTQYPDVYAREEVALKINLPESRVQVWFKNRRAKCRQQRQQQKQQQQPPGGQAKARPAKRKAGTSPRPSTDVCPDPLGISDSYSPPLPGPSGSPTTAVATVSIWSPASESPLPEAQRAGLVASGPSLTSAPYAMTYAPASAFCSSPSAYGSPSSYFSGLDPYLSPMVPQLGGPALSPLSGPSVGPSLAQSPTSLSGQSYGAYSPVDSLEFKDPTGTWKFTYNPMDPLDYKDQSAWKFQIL
# Sequence of SPIB (Q01892 whole entry): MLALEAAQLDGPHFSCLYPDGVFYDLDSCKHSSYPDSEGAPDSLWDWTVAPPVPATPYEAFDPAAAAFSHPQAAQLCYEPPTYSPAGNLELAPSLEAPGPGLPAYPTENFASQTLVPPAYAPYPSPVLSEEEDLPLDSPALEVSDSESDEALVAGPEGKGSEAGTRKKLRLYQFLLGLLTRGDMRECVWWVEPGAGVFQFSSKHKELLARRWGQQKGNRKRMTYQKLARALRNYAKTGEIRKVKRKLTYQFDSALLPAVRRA
# Sequence of ETV1 (P50549 whole entry): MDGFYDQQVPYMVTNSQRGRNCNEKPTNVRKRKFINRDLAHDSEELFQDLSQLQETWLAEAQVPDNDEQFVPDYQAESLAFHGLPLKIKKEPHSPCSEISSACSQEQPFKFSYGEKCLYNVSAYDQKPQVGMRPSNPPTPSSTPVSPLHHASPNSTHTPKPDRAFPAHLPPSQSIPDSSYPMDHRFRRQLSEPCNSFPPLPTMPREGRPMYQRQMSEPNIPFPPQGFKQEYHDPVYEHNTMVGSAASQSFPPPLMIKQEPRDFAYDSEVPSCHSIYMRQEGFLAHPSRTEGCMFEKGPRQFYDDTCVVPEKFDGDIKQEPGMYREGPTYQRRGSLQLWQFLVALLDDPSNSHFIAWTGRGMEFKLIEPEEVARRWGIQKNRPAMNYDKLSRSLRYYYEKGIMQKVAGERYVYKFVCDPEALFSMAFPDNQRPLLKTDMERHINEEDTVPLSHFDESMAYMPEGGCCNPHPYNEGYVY
# Sequence of HSF1 (Q00613 whole entry): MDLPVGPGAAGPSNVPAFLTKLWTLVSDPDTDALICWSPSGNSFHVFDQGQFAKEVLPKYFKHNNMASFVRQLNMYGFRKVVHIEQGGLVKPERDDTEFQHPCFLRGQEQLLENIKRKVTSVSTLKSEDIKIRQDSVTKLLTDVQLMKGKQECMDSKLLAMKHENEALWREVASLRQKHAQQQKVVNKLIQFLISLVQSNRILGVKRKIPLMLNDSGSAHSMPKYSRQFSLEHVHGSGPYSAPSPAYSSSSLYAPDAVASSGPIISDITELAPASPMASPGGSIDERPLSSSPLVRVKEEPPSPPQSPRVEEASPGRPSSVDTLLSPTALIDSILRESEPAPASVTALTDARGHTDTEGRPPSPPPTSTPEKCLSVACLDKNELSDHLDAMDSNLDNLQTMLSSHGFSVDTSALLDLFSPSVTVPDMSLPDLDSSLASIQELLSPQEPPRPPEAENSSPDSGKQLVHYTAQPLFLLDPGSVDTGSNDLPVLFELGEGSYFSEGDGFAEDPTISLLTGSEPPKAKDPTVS
sequence,measurement,setting,value
ACCCTT,binding signal,[1],"1.3 fold enrichment (6-mer frequency, TF over GST control)"
same,binding signal,[2],"1.23 fold enrichment (6-mer frequency, TF over GST control)"
same,binding signal,[3],"1.23 fold enrichment (6-mer frequency, TF over GST control)"
same,binding signal,[4],"1.19 fold enrichment (6-mer frequency, TF over GST control)"
same,binding signal,[5],"1.16 fold enrichment (6-mer frequency, TF over GST control)"
same,binding signal,[6],"1.18 fold enrichment (6-mer frequency, TF over GST control)"
same,binding signal,[7],"1.21 fold enrichment (6-mer frequency, TF over GST control)"
same,binding signal,[8],"1.19 fold enrichment (6-mer frequency, TF over GST control)"
same,binding signal,[9],"1.2 fold enrichment (6-mer frequency, TF over GST control)"
same,binding signal,[10],"1.21 fold enrichment (6-mer frequency, TF over GST control)"
same,binding signal,[11],"1.25 fold enrichment (6-mer frequency, TF over GST control)"
same,binding signal,[12],"1.09 fold enrichment (6-mer frequency, TF over GST control)"
same,binding signal,[13],"1.02 fold enrichment (6-mer frequency, TF over GST control)"
same,binding signal,[14],"1.26 fold enrichment (6-mer frequency, TF over GST control)"
same,binding signal,[15],"1.08 fold enrichment (6-mer frequency, TF over GST control)"
same,binding signal,[16],"1.33 fold enrichment (6-mer frequency, TF over GST control)"
same,binding signal,[17],"1.23 fold enrichment (6-mer frequency, TF over GST control)"
same,binding signal,[18],"1.15 fold enrichment (6-mer frequency, TF over GST control)"
same,binding signal,[19],"1.18 fold enrichment (6-mer frequency, TF over GST control)"
